An excerpt weighted towards active compounds, which were near 1.3% of everything screened.
Gli-Sufu antag – blocks Gli-Sufu signaling in a luciferase reporter | inhibition, % at 5 µM | AID 588413 | Sufu-KO-LIGHT fibroblasts, Gli luciferase reporter luminescence | 340,000 compounds, 0.74% hits;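 active means inhibition above about 55%, limit read from the data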
NR5A2 inv ag – suppresses constitutive activity of human LRH-1. O00482. HEK293T StAR-luciferase reporter, LRH-1 transfected, 24 h. AID 602396. inhibition, % at 3.6 µM. 360,000 compounds, 0.13% hits;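 active means inhibition above the mean inhibition of all tested compounds plus 3 SD, cut at about 73% in these data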
SRC1 inh – inhibitors of human steroid receptor coactivator 1 (SRC1). Q15788. HEK293 GAL4-SRC1 luciferase reporter, luminescence. inhibition, % at 3.6 µM. 360,000 compounds, 0.12% hits;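 active means inhibition above the campaign mean plus 3 SD, with each screening campaign given its own cutoff, cut at about 60% in these data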
Target sequence (Q15788 whole entry, looked up, the tested form may be a part): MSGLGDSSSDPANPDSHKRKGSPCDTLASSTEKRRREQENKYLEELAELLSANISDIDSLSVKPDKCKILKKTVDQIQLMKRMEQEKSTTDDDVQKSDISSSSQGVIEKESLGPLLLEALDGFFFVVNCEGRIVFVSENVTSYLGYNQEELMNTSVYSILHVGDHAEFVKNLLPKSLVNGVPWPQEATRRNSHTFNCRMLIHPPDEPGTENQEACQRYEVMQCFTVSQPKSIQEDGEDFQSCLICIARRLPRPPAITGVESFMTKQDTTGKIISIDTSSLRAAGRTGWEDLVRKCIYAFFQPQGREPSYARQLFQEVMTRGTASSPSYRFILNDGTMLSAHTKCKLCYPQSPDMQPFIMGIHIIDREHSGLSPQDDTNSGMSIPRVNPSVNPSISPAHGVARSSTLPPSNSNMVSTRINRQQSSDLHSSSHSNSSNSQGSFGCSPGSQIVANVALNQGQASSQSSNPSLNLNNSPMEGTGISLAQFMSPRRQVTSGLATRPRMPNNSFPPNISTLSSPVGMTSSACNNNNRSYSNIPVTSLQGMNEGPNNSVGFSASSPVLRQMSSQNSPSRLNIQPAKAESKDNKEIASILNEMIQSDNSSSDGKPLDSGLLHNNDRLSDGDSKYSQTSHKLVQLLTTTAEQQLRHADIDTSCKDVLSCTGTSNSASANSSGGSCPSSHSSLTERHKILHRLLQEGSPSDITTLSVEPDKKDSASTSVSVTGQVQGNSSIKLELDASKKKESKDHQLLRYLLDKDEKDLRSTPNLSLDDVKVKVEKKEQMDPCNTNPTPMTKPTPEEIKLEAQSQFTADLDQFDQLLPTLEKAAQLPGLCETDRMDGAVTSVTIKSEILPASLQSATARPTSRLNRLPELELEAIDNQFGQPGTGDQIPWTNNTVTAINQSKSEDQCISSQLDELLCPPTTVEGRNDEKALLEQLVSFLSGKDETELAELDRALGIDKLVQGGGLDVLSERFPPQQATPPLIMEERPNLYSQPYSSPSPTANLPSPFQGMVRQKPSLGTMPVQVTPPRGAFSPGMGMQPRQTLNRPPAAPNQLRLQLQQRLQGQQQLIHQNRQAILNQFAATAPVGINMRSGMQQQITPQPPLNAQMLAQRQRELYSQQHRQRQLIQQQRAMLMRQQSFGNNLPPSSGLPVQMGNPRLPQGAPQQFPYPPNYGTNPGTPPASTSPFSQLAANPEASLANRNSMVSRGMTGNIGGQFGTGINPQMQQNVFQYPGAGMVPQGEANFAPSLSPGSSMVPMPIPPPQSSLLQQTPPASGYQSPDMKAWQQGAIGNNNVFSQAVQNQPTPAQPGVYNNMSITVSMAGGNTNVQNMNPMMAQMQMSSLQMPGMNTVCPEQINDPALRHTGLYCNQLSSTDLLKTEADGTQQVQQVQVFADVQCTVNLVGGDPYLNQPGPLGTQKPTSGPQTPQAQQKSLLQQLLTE
NR2F2 inh – inhibitors of human COUP-TFII (NR2F2). inhibition, % at 8.6 µM. 370,000 compounds, 0.7% hits. AID 686940. P24468. HEK293T NGFI-A luciferase reporter, luminescence;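 active means inhibition above a per-plate cutoff, mean inhibition of test wells between control levels plus 3 SD, cut at about 38% in these data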;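 further: cells cotransfected with COUP-TFII expression vector driving the NGFI-A reporter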
NCOA2 inhibitor – inhibits human steroid receptor coactivator 2; inhibition, % at 9 µM; 370,000 compounds, 0.17% hits; HEK293 GAL4-SRC2 luciferase reporter, luminescence;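 active means inhibition above the mean inhibition of all tested compounds plus 3 SD, set per campaign, cut at about 52% in these data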
SRC3 inh – inhibits human SRC3 coactivator. AID 588352. 360,000 compounds, 0.17% hits. inhibition, % at 3.6 µM. HEK293 GAL4-SRC3 luciferase reporter, luminescence;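 active means inhibition above a per-campaign cutoff, the mean of all compounds plus 3 SD, cut at about 60% in these data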;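 further: higher means less SRC3-driven luciferase light from the GAL4 reporter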
VP16 Luc counter – VP16 inhibition counter-screen for COUP-TFII. shares compounds with NR2F2 inh. HEK293 Gal4-VP16 luciferase reporter, luminescence. inhibition, % at 8.5 µM. 2,500 compounds, 25% hits. AID 687007; in the data active means inhibition above about 13%
NR2F2 inh conf – confirmation of human COUP-TFII (NR2F2) inhibitors. 2,500 compounds, 45% hits. AID 687008. HEK293 NGFI-A luciferase reporter, luminescence. shares compounds with NR2F2 inh. inhibition, % at 8.5 µM;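 active means mean inhibition over three repeats above a set limit taken from the earlier primary screen, cut at about 38% in these data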
Each line names hits and unclear results; the compound was inactive in the other large screens (follow-up assays come after a bar, where shown); ! = a repeat was not active.

O=C(CCc1nc2ccccc2[nH]c1=O)OCC(=O)c1ccc(Cl)cc1	none
c1ccc(CCNc2nc(-c3ccccn3)nc3ccccc23)cc1	NR2F2 inh 50 | VP16 Luc counter inactive | NR2F2 inh conf inactive
CCOc1ccc(Br)cc1/C(C)=N\NC1=NCCN1	NR2F2 inh 45 | VP16 Luc counter inactive | NR2F2 inh conf inactive
C=CCc1cccc(CNc2cnc3ccccc3c2)c1O	NR2F2 inh 47 | VP16 Luc counter inactive | NR2F2 inh conf inactive
CCN(CC)S(=O)(=O)c1ccc(/C=C/C(=O)Nc2ccc(Br)cc2F)cc1	NR2F2 inh 56 | VP16 Luc counter inactive | NR2F2 inh conf 70
CCCCOc1ccc(C(=O)NC2CCCCN(Cc3cccc(Cl)c3)C2=O)cc1 (stereo not drawn)	NR2F2 inh 38 (no result: Gli-Sufu antag, NR5A2 inv ag, SRC1 inh, SRC3 inh) | VP16 Luc counter inactive | NR2F2 inh conf inactive
Nn1c(SCC(=O)NC2CCCCC2)nnc1-c1cc(-c2ccccc2)n[nH]1	none (no result: Gli-Sufu antag, NR5A2 inv ag, SRC1 inh, SRC3 inh)
CC(C)C(=O)NC(c1ccco1)c1ccc2cccnc2c1O (stereo not drawn)	none
N#Cc1cc2cc3c(cc2nc1SCC(=O)N1CCOCC1)OCCO3	NR2F2 inh 46 | VP16 Luc counter 24 | NR2F2 inh conf 59
O=C(NC1CCCCN(Cc2ccc(Cl)cc2)C1=O)c1ccc(COc2ccccc2)cc1 (stereo not drawn)	NR2F2 inh 53 (no result: Gli-Sufu antag, NR5A2 inv ag, SRC1 inh, SRC3 inh) | VP16 Luc counter inactive | NR2F2 inh conf inactive
CCc1nc2ccc(C(=O)Nc3cc(-c4ccccc4)ccc3OC)cn2c1N(C)Cc1ccc(OC)cc1	none (no result: Gli-Sufu antag)
CN1C(=O)C2(C(C#N)=C(N)N(c3cc(Cl)cc(Cl)c3)C3=C2C(=O)CC(C)(C)C3)c2ccccc21 (stereo not drawn)	NR2F2 inh 44.5 | VP16 Luc counter inactive | NR2F2 inh conf inactive
Cc1ccccc1C(=O)N/N=C/c1ccc([N+](=O)[O-])s1	NR2F2 inh 57 | VP16 Luc counter 55 | NR2F2 inh conf 44
COC(=O)[C@]12C[C@H](CC(=O)NCc3cccc(C(F)(F)F)c3)C(=O)N(Cc3ccccc3)C1=C[C@H](C1CCCC1)O[C@@H]2C	none (no result: Gli-Sufu antag, NR5A2 inv ag, SRC1 inh, SRC3 inh)
COc1ccc(NC(=O)Cc2ccccc2)cn1	none
c1ccc(CNC2CCC23CCC(c2ccccc2)CC3)cc1 (stereo not drawn)	none (no result: Gli-Sufu antag, NR5A2 inv ag, SRC1 inh, SRC3 inh)
COc1ccc(-c2nc(-c3ccccn3)no2)cc1	Gli-Sufu antag 69, NR2F2 inh 83, NCOA2 inhibitor 75, SRC3 inh 69 | VP16 Luc counter 60 | NR2F2 inh conf 81
Nn1c(SCC(=O)Nc2ccccc2-c2ccccc2)nnc1-c1cc(-c2ccc(F)cc2)n[nH]1	none (no result: Gli-Sufu antag, NR5A2 inv ag, SRC1 inh, SRC3 inh)
COC(=O)C1CCCN(C(=O)C2CCN(S(=O)(=O)c3ccc([N+](=O)[O-])cc3)CC2)C1 (stereo not drawn)	none (no result: Gli-Sufu antag, NR5A2 inv ag, SRC1 inh, SRC3 inh)
COc1ccccc1C(=O)NC1CCCCN(Cc2cccc(C(F)(F)F)c2)C1=O (stereo not drawn)	none (no result: Gli-Sufu antag, NR5A2 inv ag, SRC1 inh, SRC3 inh)
COc1cc(/C=N/n2c(-c3cc(-c4ccccc4)n[nH]3)n[nH]c2=S)ccc1OCc1ccccc1	none (no result: Gli-Sufu antag, NR5A2 inv ag, SRC1 inh, SRC3 inh)
CCc1ccc(/C=C2\SC(=S)N(CCCC(=O)NCCCN3CCOCC3)C2=O)cc1	NR2F2 inh 84, NCOA2 inhibitor 89 (no result: Gli-Sufu antag) | VP16 Luc counter 68 | NR2F2 inh conf 59
CC(=O)C1=NN(c2ccccc2)C(c2ccc3c(c2)OCO3)N1c1ccccc1 (stereo not drawn)	none
Cc1ccc[n+](CC(=O)/C=C2\N(C)c3ccccc3C2(C)C)c1	NR2F2 inh 42 | VP16 Luc counter inactive | NR2F2 inh conf inactive
COC(=O)[C@]12C[C@H](CC(=O)NCc3ccc(OC)c(OC)c3)C(=O)N(Cc3ccco3)C1=C[C@H](C(C)(C)C)O[C@@H]2C	none (no result: Gli-Sufu antag, NR5A2 inv ag, SRC1 inh, SRC3 inh)
CN(C)c1ccc(CCc2ccc(N)cc2)cc1	NR2F2 inh 59 | VP16 Luc counter 40 | NR2F2 inh conf inactive
Cc1ccccc1CN1CCCCC(NC(=O)c2ccccc2)C1=O (stereo not drawn)	none (no result: Gli-Sufu antag, NR5A2 inv ag, SRC1 inh, SRC3 inh)
CCCN(CCC)c1nc(-c2ccccn2)nc2ccccc12	NR2F2 inh 57, SRC3 inh 64 | VP16 Luc counter inactive | NR2F2 inh conf inactive
O=C(CCS(=O)(=O)c1ccccc1)Nc1ccc(F)cc1Cl	none (no result: Gli-Sufu antag, NR5A2 inv ag, SRC1 inh, SRC3 inh)
COc1ccc(OCCNC(=O)c2ccc3nc(C)c(N(C)C(=O)CCc4ccccc4)n3c2)cc1	NR2F2 inh 85 (no result: Gli-Sufu antag) | VP16 Luc counter inactive | NR2F2 inh conf inactive
O=C(Nc1ccc(Cc2ccncc2)cc1)C1CCC(N2C(=O)C3C4C=CC(C4)C3C2=O)CC1 (stereo not drawn)	NR2F2 inh 38 | VP16 Luc counter inactive | NR2F2 inh conf inactive
CS(=O)(=O)N1CCc2cc(-c3csc(NC(=O)Cc4cccs4)n3)ccc21	NR2F2 inh 66 | VP16 Luc counter inactive | NR2F2 inh conf inactive
Nc1nc2ccccc2cc1C(=O)NCc1ccc(-c2ccccc2)cc1	NR2F2 inh 65 (no result: Gli-Sufu antag, SRC1 inh, SRC3 inh) | VP16 Luc counter inactive | NR2F2 inh conf 68
CCOC(=O)c1c(-c2ccccc2)csc1NC(=O)CSc1nc(N)cc(N)n1	NR2F2 inh 61 | VP16 Luc counter inactive | NR2F2 inh conf inactive
CCCCCCCCn1ccc(=N)cc1	NR2F2 inh 42 | VP16 Luc counter inactive | NR2F2 inh conf inactive
O=C(NCCc1cn2ccccc2n1)c1cc(COc2ccc3ncccc3c2)on1	NR2F2 inh 64 | VP16 Luc counter inactive | NR2F2 inh conf 83
CC(C)(C)n1ncc2c(=O)n(CC(=O)OCc3ccccc3)cnc21	NR2F2 inh 60.7 | VP16 Luc counter 59.2 | NR2F2 inh conf 80.5
CN(c1cccnc1)c1ccc(NC(=O)Cc2c[nH]c3ccccc23)cc1-c1cccnc1F	none (no result: Gli-Sufu antag, NR5A2 inv ag, SRC1 inh, SRC3 inh)
CC1CNCCN1S(=O)(=O)c1cccc2cnccc12 (stereo not drawn)	NR2F2 inh 41! | VP16 Luc counter inactive | NR2F2 inh conf inactive
Cc1cc(C)cc(N=c2c([N+](=O)[O-])nn(-c3ccc4c(c3)OCCO4)n2O)c1	none
Cc1ccc(S(=O)(=O)N(C)c2ccc(C(=O)N3CCN(Cc4ccc5c(c4)OCO5)CC3)cc2)cc1	NR2F2 inh 56 | VP16 Luc counter inactive | NR2F2 inh conf 39
CN(c1ccc(NC(=O)CCc2c[nH]c3ccccc23)cc1)c1ccccn1	none (no result: Gli-Sufu antag, NR5A2 inv ag, SRC1 inh, SRC3 inh)
CCOC(=O)N1CCN(C(=O)C[C@@H]2C(=O)N3CCCC4=C3[C@@]2(C(=O)OCC)CCC4)CC1	none (no result: Gli-Sufu antag, NR5A2 inv ag, SRC1 inh, SRC3 inh)
CCCNC(=O)c1cc(S(=O)(=O)N2CCc3ccccc32)cn1C	NR2F2 inh 43.9 | VP16 Luc counter inactive | NR2F2 inh conf inactive
COP(N)(=O)C(CC(C)C)NC(=O)OCc1ccccc1 (stereo not drawn)	none (no result: Gli-Sufu antag, NR5A2 inv ag, SRC1 inh, SRC3 inh)
